Measured values as given in PubChem BioAssay (NCI).
About 83,000 compounds went through this panel and 20% of them were active in at least one assay; those are over-represented in the sample as a whole.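 Note: values are percent growth. 100 is the growth of untreated cells, values between 100 and 0 indicate rising inhibition; between -100 and 0 indicates cell death.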 The source made the active and inactive calls. How the source made its calls: active means growth percent below 10; inactive means the rest.

How the values were obtained:
Experiment in all cases: NCI-60 one-dose screen, 48 h (100 = growth as untreated, 0 = no growth, -100 = all killed)
Details in all cases: 10 µM
[1] = tested on: NCI-H23 lung
[2] = tested on: NCI-H226 lung
[3] = tested on: NCI-H322M lung
[4] = tested on: HOP-62 NSCLC
[5] = tested on: NCI-H460 lung
[6] = tested on: HOP-92 NSCLC
[7] = tested on: NCI-H522 lung
[8] = tested on: A549/ATCC NSCLC
[9] = tested on: 786-0 renal
[10] = tested on: COLO 205 colon

Measured: growth

CCN(CC)CCOC(=O)c1ccc(N=Nc2ccc(O)c(OC)c2)cc1
inactive: [1] 94.5% | [2] 90.4% | [3] 90.9% | [4] 98.8% | [5] 110% | [6] 94.6% | [7] 63.8% | [8] 91.1% | [9] 95.9% | [10] 107%

O=C1/C(=C/c2ccc(O)cc2O)N=C2SCCCN12
inactive: [1] 95.2% | [2] 106% | [3] 97.8% | [4] 85.4% | [5] 110% | [6] 108% | [7] 92.3% | [8] 92.1% | [9] 81.9% | [10] 106%

CCCCCCCCCCCC(=O)NCCCN(C)C
inactive: [1] 90.4% | [2] 109% | [3] 97.1% | [4] 111% | [5] 99.6% | [6] 45.5% | [7] 87.4% | [8] 91.4% | [9] 90.9% | [10] 94.4%

O=C(NC1CCN(Cc2ccccc2)CC1)c1cc(-c2ccncc2)nc2ccc(Cl)cc12
inactive: [1] 38.3% | [2] 26.9% | [3] 32.5% | [4] 45.6% | [6] 27.7% | [7] 28.6% | [9] 31.1% | [10] 18.5%
active: [5] 6.31% | [8] 6.48%

CCCCOCC(=O)NC(NP(=O)(N(C)C)N(C)C)C(Cl)(Cl)Cl (stereo not given)
inactive: [1] 101% | [2] 109% | [3] 127% | [4] 81.2% | [5] 110% | [6] 97.7% | [7] 107% | [8] 102% | [9] 92.5% | [10] 109%

CN(C)Cc1cccs1
inactive: [1] 94% | [2] 93.9% | [3] 101% | [4] 69.1% | [5] 108% | [6] 97.2% | [7] 94.2% | [8] 93.7% | [9] 103% | [10] 107%

CCOC(=O)c1ccc(N(C=O)CCC(=O)CCl)cc1
active: [5] 4.12% | [6] -7.96% | [7] -71.9% | [9] 2.2% | [10] -9.81%
inactive: [1] 19.5% | [2] 36.2% | [3] 75.6% | [4] 29.8% | [8] 12.3%

COc1cc(/C=C/C(=O)c2cc(-c3ccc(F)cc3)ccc2O)cc(OC)c1OC
inactive: [1] 56.3% | [2] 83.5% | [3] 93.6% | [4] 115% | [5] 80.6% | [6] 57.8% | [7] 58.7% | [8] 83.5% | [9] 94.1% | [10] 88.2%

COc1cccc(C(=O)NNc2nc(N3CCOCC3)nc(N3CCN(C(c4ccccc4)c4ccccc4)CC3)n2)c1
inactive: [1] 84.2% | [2] 83.6% | [3] 82.8% | [4] 82.2% | [5] 87.8% | [6] 70.3% | [7] 86.6% | [8] 62.4% | [9] 86.6% | [10] 75.4%

Cc1cccc2c(Nc3ccc(NS(C)(=O)=O)cc3)c3ccc([N+](=O)[O-])cc3nc12
inactive: [3] 36.4% | [4] 14% | [10] 34.9%
active: [1] -17.6% | [2] -20.8% | [5] -34.6% | [6] -16.7% | [7] -68.3% | [8] 1.51% | [9] 5.57%

COC(=O)[C@]12CC[C@@H](C)[C@H](C)[C@@H]1C1=CC[C@@H]3[C@@]4(C)CC(=O)[C@H](O)[C@@]5(C)COC(=C45)C[C@@]3(C)[C@]1(C)CC2
active: [1] -66.5% | [2] -74.7% | [3] -73.4% | [4] -74.7% | [5] -51.8% | [6] -83.2% | [7] -76.3% | [8] -60.4% | [9] -76.5% | [10] -80.6%

O=C(NNc1nc(N2CCCC2)nc(N2CCCC2)n1)c1ccccc1
inactive: [1] 99.3% | [2] 107% | [3] 94.9% | [4] 101% | [5] 117% | [6] 83.5% | [7] 94.2% | [8] 104% | [9] 121% | [10] 109%

NC1CCC(Nc2nc(NCc3cc(Cl)ccc3O)c3ncn(C4CCCC4)c3n2)CC1 (stereo not given)
inactive: [3] 10.9%
active: [1] -49.1% | [2] -6.72% | [4] -18% | [5] 0.39% | [6] -18.1% | [7] -50.2% | [8] -4.99% | [9] -11.3% | [10] -63.1%

CN(C)c1ccc2cc(-c3cc4c(oc3=O)-c3ccccc3OC4O)c(=O)oc2c1 (stereo not given)
active: [1] -3.16% | [2] -14.9% | [6] -49.1% | [7] -57.2% | [9] -15.7% | [10] -56.2%
inactive: [3] 39% | [4] 12.1% | [5] 56.7% | [8] 39.5%

COc1ccc(C2C=C(c3ccc(Cl)cc3)N=C3SC=CN32)c(Br)c1 (stereo not given)
inactive: [1] 71.6% | [2] 81.4% | [3] 112% | [4] 87.3% | [5] 76.7% | [6] 76.2% | [7] 65.5% | [8] 56.8% | [9] 89.6% | [10] 70.4%

CCCCC(=O)N(c1ccc(Nc2c3ccccc3nc3cc([N+](=O)[O-])ccc23)cc1)S(C)(=O)=O
inactive: [1] 81.8% | [2] 71.3% | [3] 82.1% | [4] 56% | [5] 14% | [6] 39.2% | [7] 50.7% | [8] 34% | [9] 74.3% | [10] 88.1%

Nc1cc(O)cc(O)c1
inactive: [1] 93.9% | [2] 107% | [3] 104% | [4] 88.1% | [5] 106% | [6] 93.4% | [7] 94% | [8] 106% | [9] 93.9% | [10] 102%

CCOC(=O)c1c(C)n(-c2ccc(Cl)cc2)c2ccc(OC(=O)/C=C/c3ccccc3)cc12
inactive: [1] 93.3% | [2] 95.1% | [3] 94.8% | [4] 95% | [5] 99.1% | [6] 58% | [7] 82.3% | [8] 67.7% | [9] 94.3% | [10] 93.1%

c1ccc(OCCC[P+](c2ccccc2)(c2ccccc2)c2ccccc2)cc1
inactive: [2] 47.4% | [3] 20.4% | [4] 22% | [5] 12.5% | [8] 25.6% | [9] 23.1%
active: [1] 1.67% | [6] -31.3% | [7] -7.37% | [10] -35.6%

COc1cccc(C2(C)Nc3ccccc3-c3nc4ccccc4n32)c1 (stereo not given)
inactive: [1] 102% | [2] 102% | [3] 92% | [4] 97.7% | [5] 101% | [6] 93.4% | [7] 103% | [8] 102% | [9] 101% | [10] 109%

O=[N+]([O-])c1ccc(-c2nc(-c3ccccc3)c(-c3ccccc3)n2-c2ccccc2)cc1
active: [6] -12.6% | [7] -11.7%
inactive: [1] 25.2% | [2] 57% | [3] 58.5% | [4] 38.2% | [5] 36.4% | [8] 34.6% | [9] 57.3% | [10] 68.1%

C/C=C\COc1cc(C)c(Cl)cc1Cl
inactive: [1] 111% | [2] 87.5% | [3] 104% | [4] 109% | [5] 103% | [6] 85.5% | [7] 119% | [8] 91.8% | [9] 108% | [10] 107%

N#CCC1CCCC1
inactive: [1] 115% | [2] 107% | [3] 111% | [4] 92.7% | [5] 105% | [6] 80% | [7] 109% | [8] 101% | [9] 96.3% | [10] 109%

COc1cc(Cn2c(-c3ccccc3)c(Cl)c3c2-c2oncc2CC3)cc(OC)c1
active: [7] 9.45%
inactive: [1] 72.2% | [2] 109% | [3] 68.5% | [4] 102% | [5] 46.3% | [6] 51.7% | [8] 53.5% | [9] 74.7% | [10] 113%

COc1ccc(-c2nnc(SC/C(=N\O)c3ccccc3)o2)cc1
inactive: [1] 89.3% | [2] 95.5% | [3] 113% | [4] 97.7% | [5] 98.8% | [6] 98.4% | [7] 71.4% | [8] 107% | [9] 97.2% | [10] 110%

Cc1ccc([P+](Cc2ccccc2)(c2ccccc2)c2ccccc2)cc1
active: [6] -25.3% | [7] -21.6% | [10] -68.9%
inactive: [1] 12.4% | [2] 28.3% | [3] 16.2% | [4] 23.7% | [5] 12.4% | [8] 18.1% | [9] 21.3%

CCCCCc1cc[n+](CC(=O)c2ccc(Cl)cc2)cc1
inactive: [1] 81.5% | [2] 90.8% | [3] 85.3% | [4] 92.7% | [5] 98.5% | [6] 78% | [7] 72.1% | [8] 91.3% | [9] 76.2% | [10] 80.5%
